High-throughput results: PubChem, National Center for Advancing Translational Sciences (NCATS)
LASV entry inh: qHTS for Inhibitors of binding or entry into cells for Lassa Virus; Lassa virus pseudotype entry inhibition, cell reporter; Potency, µM (highest dose often 37.9 µM), for inactives: at the top dose activity change, negative = inhibition, most hits filed as inhibitors; AID 540256, 2011; 1.2% of 300,000 active; calls by dose curve; tested in HEK293 cells; also: potency is read from the fitted curve at half-maximal effect; % is scaled to controls: 0 for no effect and ±100 for the full control effect; nearly all actives have a fitted effect of over 50% in size
HCV inhibitor: qHTS Assay for Inhibitors of Hepatitis C Virus (HCV) | 3.4% of 340,000 active | AID 651820, 2012 | Potency, µM (titrated, usually from 41.8 µM), without a hit: at the highest dose activity change, negative = inhibition, most hits filed as inhibitors | Huh7.5.1 HCVcc-Cre infection, luciferase reporter, 44 h; active = well fitted inhibition curve with a large enough effect; inconclusive = small, poorly fitted or top-dose-only effect, or another doubt; inactive = no such curve, though single readings can be large or run the other way; also: potency is read from the fitted curve at half-maximal effect; % is scaled to controls: 0 for no effect and ±100 for the full control effect
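Whole-lifecycle infectious HCVcc-Cre system; cells 1,000/well, compound then virus (~0.5 moi) added 4 h after plating, 44 h culture. Luciferase read 15 sec following 15 min substrate incubation, room temp.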
FMDV inh: High Throughput Screening for Foot and Mouth Disease Virus Antivirals; FMDV antiviral cell-based qHTS; Potency, µM (series often up to 57.9 µM), inactives show at the highest dose activity change, negative = inhibition, actives largely listed as inhibitors; 1.2% of 410,000 active; calls by dose curve; tested in HEK293T cells; also: read-out not given here; potency is read from the fitted curve at half-maximal effect; % is scaled to controls: 0 for no effect and ±100 for the full control effect; nearly all actives have a fitted effect of over 45% in size
MARV entry inh: qHTS for inhibitors of binding or entry into cells for Marburg Virus. Potency, µM (titrated, usually from 37.8 µM), for the others: top-dose activity change, negative = inhibition, actives largely listed as inhibitors. 1.8% of 300,000 active. Marburg virus pseudotyped entry inhibition, cell reporter; calls by dose curve; tested in HEK293 cells; also: potency is read from the fitted curve at half-maximal effect; % is scaled to controls: 0 for no effect and ±100 for the full control effect
HCMV inh: qHTS Assay for inhibitors of the human cytomegalovirus (HCMV) | HFF cells, HCMV-luciferase reporter, 72 h; hits give low values | activity change, negative = inhibition, % at 57.5 µM | 4.5% of 410,000 active | AID 1259415, 2018; in the data active = activity change below about -60%; inconclusive = no clear call, values can overlap the other calls; inactive = above about -39%; also: % is scaled to controls: 0 for no effect and ±100 for the full control effect
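After 16 h attachment at 37C, HFF cells received test compound and HCMV-luciferase (1 PFU/cell); reporter luminescence read 72 h later, data normalized against buffer-only and known inhibitor Salinomycin.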
SARS PLpro yeast-1: qHTS of Yeast-based Assay for SARS-CoV PLP; S. cerevisiae expressing SARS-CoV PLpro, growth rescue; Potency, µM (highest dose often 32.9 µM), inactives show at the top dose activity, positive = growth rescue, most hits filed as activators; 0.19% of 330,000 active; AID 485353, 2010; calls by dose curve; also: potency is read from the fitted curve at half-maximal effect; 0% is about no effect; nearly all actives have a fitted effect of over 55% in size
SARS PLpro yeast-2: qHTS of Yeast-based Assay for SARS-CoV PLP: Hit Validation | yeast expressing SARS-CoV PLpro, growth phenotype rescue | 19% of 1,000 active | calls only | shares compounds with SARS PLpro yeast-1 | AID 652038, 2013; call rule not given here
The depositor's hits bear a star; i = inactive; u = inconclusive; x = not tested or not shown; + = active, no number; [ ] = another dose, or the depositor's remark. An excerpt weighted towards active compounds, which were near 8% of everything screened.

SMILES	LASV entry inh	HCV inhibitor	FMDV inh	MARV entry inh	HCMV inh	SARS PLpro yeast-1	SARS PLpro yeast-2
O=C(NC(c1ccc(Cl)cc1)c1cc(Cl)c2cccnc2c1O)c1cccnc1 (centres undefined)	u	u	u	u	-101*	2.5µM*	i
CCOc1cccc(/C=N/Nc2ccc(S(=O)(=O)N(CC)CC)cn2)c1O	u	u	0%	u	-100*	7.9µM*	i
CCc1ncn(CCc2ccccc2OC)c1C(C)C	x	x	-16%	x	-18	x	x
O=C(Nc1nnc(C2CC2)o1)c1ccc(S(=O)(=O)N2CCc3ccccc3C2)cc1	x	11%	3%	x	5	u	u
O=C(NCc1ccc(CNC(=O)c2ccco2)cc1)c1ccco1	x	10%	-9%	x	-9	u	i
Cc1ccc(N2C(=O)CCSC23C(=O)N(Cc2ccccc2)c2ccccc23)cc1F (centres undefined)	-18%[46.1 µM]	x	4%	x	0	x	x
CCOc1ccc(S(=O)(=O)NCCC(=O)NCCOc2ccccc2)cc1	22%	2%	-8%	-21%[46.1 µM]	-32	u	i
Cc1ccc(O)c(N=NC2=C(O)CC(C)(C)CC2=O)c1	u	u	22%	10µM*	-101*	18µM*	+
O=C(N/N=C1\C[C@@H](O)[C@@H](O)[C@@H]2[C@@H]3C(=O)N(C4CCCCC4)C(=O)[C@@H]3CC[C@@H]12)OCc1ccccc1	x	x	x	-13%[14.2 µM]	x	x	x
O=C(CNc1ccccc1)NN=C1CCCC1	-1%	28%	3%	3%[46.1 µM]	5	0%	x
Cc1ccc(-c2cc(=O)c3cc(F)ccc3[nH]2)cc1	15%	-6%	35%	-22%	0	u	i
O=C(Cn1cnc([N+](=O)[O-])n1)N/N=C/c1cccc2ccccc12	3%	-2%	-11%	u	-27	u	i
O=C(NCC(c1ccco1)N1CCc2ccccc21)c1ccc([N+](=O)[O-])cc1 (centres undefined)	5%	u	u	u	-7	-4%	x
O=C(N/N=C/c1c(O)n(CCc2ccccc2)c(=O)[nH]c1=O)c1ccccc1O	x	u	3%	-2%	40	2.2µM*	u
CCC(=O)Nc1ccc(-c2nnc(SCC(=O)NC[C@H]3CCCO3)n2C)cc1	x	x	x	-7%	x	x	x
COc1cc(-c2cc(C(=O)Nc3ccncc3)c3ccccc3n2)cc(OC)c1OC	x	u	u	x	-4	-1%	x
COCCCn1c2nc3ccccc3nc2c2c(=O)n(C[C@H]3CCCO3)cnc21	x	x	x	15%	x	x	x
Cc1ccc(CC(=O)O/N=C(\N)c2cccc([N+](=O)[O-])c2)cc1	-4%	26%	27%	-2%	12	x	i
COc1ccc(/C=C(\C#N)C(=O)NCc2cccs2)cc1OC	1%	21%	-2%	1%	1	-29%	x
CC(C)(CNC(=O)c1sc2cc(F)ccc2c1Cl)N1CCOCC1	13%	11µM*	-5%	5%	u	u	i
Fc1ccc(NC(=S)Nc2ccc(F)c(Cl)c2)cc1Cl	-17%	u	u	0%[46.1 µM]	x	-44%	x
CC1CSc2ccccc2NC1=S (centres undefined)	8%	8%	46%	0%	-17	10µM*	+
O=C(CSc1nnc(Cn2c(=O)sc3ccccc32)n1-c1ccccc1)N1CCCC1	x	4%	-5%	x	-13	u	i
COc1cc2[nH]c3c(=O)n(CCN4CCCCC4)cnc3c2cc1OC	u	u	20%	u	14	u	i
COc1ccc(NC(=O)/C(C#N)=C/c2cc(C)n(-c3ccc(F)cc3)c2C)cc1	12%[46.1 µM]	x	-7%	5%[46.1 µM]	11	x	x
CCc1nnc(NC(=O)CSc2nccn2-c2cccc(C)c2)s1	x	5%	-27%	x	-16	13µM*	i
Cn1c(=O)c(Cc2ccccc2)c(O)c2ccccc21	11%	-13%	11%	7%	-8	10µM*	u
